The values that follow come from PubChem BioAssay (NCI).

About 83,000 compounds went through this panel and 20% of them were active in at least one assay; those are over-represented in the sample as a whole.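 Cells were grown in 96-well plates and exposed to the test compound at a single concentration for 48 hours; results are reported as percent growth, with values below 10 considered active.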 Unmarked numbers belong to inactive results. Active and inactive are the calls of the source.

In the test the test system is HL-60(TB) leukemia. Put plainly: NCI-60 one-dose screen, 48 h (100 = growth as untreated, 0 = no growth, -100 = all killed). The conditions noted are these: 10 µM unless noted.
On to `Cc1nc2cc(Nc3nc(NCCN)nc(Nc4ccc(F)cc4)n3)ccc2n1Cc1ccccc1`, for which the growth was -21.5% (active).

Consider `CCc1ccccc1C(=O)N(CC)CC`, for which the growth is 95.1%.

On to `COc1ccc(Cc2cnc(NC(=O)c3cc(C)oc3C)s2)cc1`, for which the growth is -9.34% (active).

With `Nc1nc(N)c2c(n1)NC(c1ccccc1)C1CCc3ccccc3C1=N2` (stereo not given), the growth is -11.2% (active).

Turning to `CC(=O)Nc1cc2c(cc1Cl)Cc1cc(Cl)ccc1-2`, the growth was 114%.

Regarding `CCCCCCCCCc1ccc(OCCOCCOCCOCCOCCOCCOCCOCCOCCO)cc1`, the growth was -40.9% (active).

In the case of `Cc1cn(C2CCCCO2)c(=O)nc1NO` (stereo not given), the growth is 102%.

As to `CCOc1ccc(-c2nc3ccc(-c4nc5ccc(N6CCN(C)CC6)cc5[nH]4)cc3[nH]2)cc1`, the growth is -57.9% (active).

Turning to `CN(C)CCN1C(=O)c2cccc3c(N)ccc(c23)C1=O`, the growth was -6.78% (active).

For `Clc1ccccc1CNc1c2ccccc2nc2ccccc12`, the growth is 13.6%.

Turning to `CNC(=O)c1c(NC(=O)c2ccc(C(C)C)cc2)sc2c1CCC(=O)C2`, the growth was -13.9% (active).

Take `COc1cc(C)ccc1Oc1nc(Nc2ccc(N3CCOCC3)cc2)ncc1N=Cc1cc(C(F)(F)F)cc(C(F)(F)F)c1`: the growth was 67.4%.

As to `CC(C)(C)CC(C)(C)Nc1c(-c2ccc(-c3ccccc3)cc2)nc2cnccn12`, the growth was 92.9%.

On to `Nc1nc(Cl)c2[nH]cnc2n1`, for which the growth is 89.5%.

For the compound `C=C1C(=O)O[C@H]2[C@H]1CC/C(COC(=O)NCc1c[nH]c3ccccc13)=C\CC[C@@]1(C)O[C@@H]21`, the growth is -46.8% (active).

In the case of `COC(=O)[C@]12CC[C@@H](C)[C@H](C)[C@@H]1C1=CC[C@@H]3[C@@]4(C)CC(=O)[C@H](O)[C@@]5(C)COC(=C45)C[C@@]3(C)[C@]1(C)CC2`, the growth was -37.5% (active).

As for `C=CC[P+](c1ccccc1)(c1ccccc1)c1ccccc1`, the growth was 4.03% (active).

For `O=C(Nc1ccc(Br)cc1)Nc1cccc(Br)c1`, the growth is 5.54% (active).

Take `O=C(CSc1nnc(-c2ccc(Cl)c(Cl)c2)n1-c1ccccc1)Nc1ccc(C(=O)/C=C/c2ccc(Cl)cc2)cc1`: the growth is 81.8%.

For the compound `COc1ccc(/C=C/C(=O)Nc2cc(/C=C\c3cc(OC)c(OC)c(OC)c3)cc(OC)c2OC)cc1OC`, the growth was -38.1% (active).

Turning to `CCCCCCCC/C=C/CCCCCCCCC1=NCCN1CCO`, the growth was 8.59% (active).

For `Cc1n[nH]c2ccc(Br)cc2c1=O`, the growth was 94.3%.

Regarding `CCCCCCCCCCCCCCCCCCOCC(COCCOCC[N+]1(CCCCCC(=O)[O-])CCCC1)Oc1ncccn1` (stereo not given), the growth was -32.2% (active).

Consider `C=C1C(=O)O[C@H]2[C@H]1CC/C(COC(=O)CCCC(=O)OC/C1=C/CC[C@@]3(C)O[C@H]3[C@H]3OC(=O)C(=C)[C@@H]3CC1)=C\CC[C@@]1(C)O[C@@H]21`, for which the growth is -41.8% (active).

Take `CC(=O)O[C@@H]1C[C@]2(C)[C@H]3[C@H](O)C[C@@H]4C5=CC(C)(C)CC[C@]5(C)CC[C@@]4(C)[C@]3(C)CC[C@H]2C(C)(C)[C@H]1O`: the growth was 120%.

For the compound `COc1ccc2nc(Cl)c(/C=C/C(=O)c3ccc(NC(=O)CSc4nnc(-c5ccc(Cl)c(Cl)c5)n4-c4ccccc4)cc3)cc2c1`, the growth is 73.1%.

Consider `Cc1c(-c2ccccc2)[nH]c2ccccc12`, for which the growth was 106%.

Take `Cc1ccc2nc(-c3ccc(C(=O)NNC(=S)Nc4ccccc4)cc3)[nH]c2c1`: the growth is 98%.

On to `N#Cc1c(NC(=O)c2ccccc2)sc2c1CCC(=O)C2`, for which the growth is -2.62% (active).

For `CN1C(=O)/C(=C\c2c(Cl)cccc2Cl)c2ccccc21`, the growth was 80.9%.

With `O=C(CCCNC(=O)c1nc(-c2ccccc2)n(-c2ccccc2)n1)NO`, the growth was 87.9%.

For `O=C1CC(c2ccsc2)c2snc(-c3ccc(Cl)cc3)c2N1` (stereo not given), the growth is 12.9%.

With `CC1(C)C2CCC1(C)C1(C2)OCCS1` (stereo not given), the growth is 91.3%.

Regarding `CCOc1nc(-c2ccccc2)cc2c(O)c(C(=O)NCCCO)[nH]c(=O)c12`, the growth was 177%.

On to `CC(C)n1nc(C#Cc2cccc(O)c2)c2c(N)ncnc21`, for which the growth was -57.9% (active).

For the compound `C=C1C(=O)O[C@H]2[C@H]1CC/C(COC(=O)NCC(C)c1ccc(CC(C)C)cc1)=C\CC[C@@]1(C)O[C@@H]21` (stereo not given in full), the growth was -29.8% (active).

Consider `O=C(Nc1ccc(Cl)c(Cl)c1)O/N=C\c1c(Cl)ccc([N+](=O)[O-])c1Cl`, for which the growth is -61.4% (active).

With `COc1ccc(OC)c2c1[nH]c(=O)c1c3ccccc3cn21`, the growth is -49.3% (active).

`COc1cc(-c2nc3cc(Cl)c(Cl)cc3[nH]2)ccc1OCC(=O)N=Nc1c(O)[nH]c2ccccc12`: the growth was -51.5% (active).

For `CCOC(=O)c1ccc(NC(=O)N2CC(C)OC(C)C2)cc1` (stereo not given), the growth was 92.8%.
